Bioassay records: PubChem BioAssay, National Center for Advancing Translational Sciences (NCATS)
TDP-43 tox inh – rescues yeast from TDP-43 toxicity | AID 1347073 | hit rate 0.45% among 45,000 | yeast TDP-43 toxicity rescue, BacTiter-Glo growth, 24 h | Potency, µM (titrated, usually from 46.1 µM), actives largely listed as activators; active means well fitted activation curve with a large enough effect; further: 0% is about no effect; nearly all actives have a fitted effect of over 55% in size
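TDP-43-expressing yeast, pregrown in raffinose, seeded at OD600 0.02 in galactose medium with compound for 24 hr at 30 deg C. Growth read by BacTiter-Glo luminescence, so rescue of toxicity appears as activation.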
* hit, by the source's call; i = inactive. The sample as a whole holds a higher share of hits than the screen did. Potency means the concentration at half of the fitted maximal effect.

SMILES	TDP-43 tox inh
N#CCCn1cc(C(=O)Nc2ccc([N+](=O)[O-])cc2)c(-c2cccs2)n1	i
COc1ccc(S(=O)(=O)Nc2cccc(F)c2C)cc1C(=O)N1CCOCC1	i
CC(C)(C)c1ccc(-c2nc(S(=O)(=O)c3ccccc3)c(N3CCOCC3)o2)cc1	i
CC(O)(c1cccc(F)c1)c1nc(-c2ccncc2)cs1 (centres undefined)	i
COc1ccc(-c2onc(C)c2-c2cnn(-c3ccccc3)c2)c(O)c1C	i
CC(C)Oc1ccc(/C=N/NC(N)=S)cc1	12.6µM*
COc1ccc(-n2c(-c3ccc(Cl)cc3Cl)n[nH]c2=S)c(OC)c1	i
CCN(CC)S(=O)(=O)c1ccc2c(c1)N(CC(=O)NCCc1ccccc1)C(=O)CO2	i
CNC(CC(=O)c1ccc([N+](=O)[O-])cc1)C(Cl)(Cl)Cl (centres undefined)	i
CCCCN(C)c1c(C)nc2ccc(C(=O)Nc3ccc(OC)c(OC)c3)cn12	i
COc1ccc(C(C)(O)c2nc(-c3ccc4c(c3)OCO4)cs2)cc1 (centres undefined)	12.6µM*
Clc1ccc(-c2cnc3ccccc3n2)cc1	i
CC(=O)c1cccc(NC(=O)C2Cc3c(-c4cccc(C(N)=O)c4)ccnc3O2)c1 (centres undefined)	i
COc1ccc(N2CCC(CNC(=S)Nc3cccc(C)c3)C2)cc1 (centres undefined)	14.1µM*
CCc1nc2c(OCc3ccc(F)c(F)c3)cccn2c1N(C)C(=O)c1ccc(OC)cc1	i
c1csc(CNc2nc(NCC3CCCCC3)c3sccc3n2)c1	i
Cc1ccc(SCCC(=O)N/N=C/c2ccccc2O)cc1	i
Cc1cccc(C(O)c2ncc(-c3ccc(F)cc3)[nH]2)c1C (centres undefined)	i
CN(C)S(=O)(=O)c1ccc(-c2csc(N/N=C/c3ccc(O)cc3)n2)cc1	i
Fc1ccc(-c2csc(N3CCOCC3)n2)cc1	i
O=C(Cn1cc(C(F)(F)F)ccc1=O)N1CCCc2ccccc21	i
COCCn1c(-c2ccc(Cl)cc2Cl)nc2c(c(=O)c3ccccc3n2C)c1=O	i
CCC(=O)OCc1cc(=O)oc2ccc3ccccc3c12	i
CCOc1ccc(N(C)S(=O)(=O)c2ccc(C)c(C(=O)N3CCN(Cc4ccc5c(c4)OCO5)CC3)c2)cc1	i
COc1ccc(-c2onc(C)c2-c2ccc(C(=O)OC(C)C)o2)c(O)c1	15.8µM*
SMILES	TDP-43 tox inh
COc1ccc(NCc2ccc([N+](=O)[O-])s2)c(OC)c1	12.6µM*
O=C(CCCSc1ccc(Cl)cc1)Nc1ccccc1O	11.2µM*
COc1ccc(CNCCC(c2ccc(C)cc2)c2ccco2)cc1 (centres undefined)	i
COc1ccc(N2CCOCC2)c(NC(=O)c2ccc(Br)o2)c1	15.8µM*
Cn1cc(/C=N/NC(N)=S)c2ccccc21	i
Cc1cc(C)c(C#N)c(SCC(O)COc2ccc(Br)cc2)n1 (centres undefined)	12.6µM*
CCC(=O)N1CCC(C)(C(=O)Nc2nccc3ccccc23)C1 (centres undefined)	i
Cc1ccccc1CC1(CO)CCCN(C(=O)CCCN2CCCCC2=O)C1 (centres undefined)	i
CCSc1ncc(Cl)c(C(=O)Nc2nc3ccc(S(C)(=O)=O)cc3s2)n1	i
OC[C@@H]1CN(Cc2ccc3c(c2)OCO3)C[C@H](n2cnc3c(N4CCCC4)ncnc32)O1	i
COc1ccccc1/C=N/NC(=O)c1c(-c2ccccc2)noc1C	i
O=C(O)CCC(=O)Nc1cccc(-c2csc(-c3ccccc3)n2)c1	i
CC(C)CC(=O)NC(=S)NNC(=O)c1ccc([N+](=O)[O-])cc1	11.2µM*
COCCN=c1scc(-c2cc(OC)ccc2OC)n1/N=C/c1c[nH]c2ccccc12	20µM*
CSc1ccc(S(=O)(=O)N2CCC(C(=O)NCc3ccccn3)CC2)cc1	i
CC1(C(=O)NCc2cccs2)CCN1C(=O)Cc1ccc(Cl)cc1Cl (centres undefined)	i
C/C(=N\Nc1nc2ccc(Cl)cc2o1)c1ccccc1	i
O=C(NC1CCCCCC1)C(Cc1ccccc1)n1cccc1 (centres undefined)	i
Nc1nc2c(nc(SCc3ccccc3Br)n2[C@@H]2O[C@H](CO)[C@@H](O)[C@H]2O)c(=O)[nH]1	i
COc1ccc(OC)c(CCNC(=O)C2=C(C)C(=O)OC23CCC(C)CC3)c1 (centres undefined)	i
Clc1c(-c2ccccc2)nc2ccccn12	i
Cc1cnnn1-c1ccc([N+](=O)[O-])cc1	i
CCC(=O)NC(=S)Nc1ccc(OC)cc1OC	i
COc1ccccc1-n1c(/C=C/c2c(C)n(C)c3ccccc23)nc2ccccc2c1=O	i
